# Assay results as given in the supplement of paper PMC4954754.
# Several values for one entry are separate records, joined by “and”; a condition that tells them apart may be missing. Equal values may be shown once. ± gives the uncertainty stated by the source.
# Test system: HEK293T-Rex XBP1-RLuc
# Assay: XBP1-RLuc splicing reporter activation, triplicate, relative to 500 nM thapsigargin (% of thapsigargin); higher = stronger IRE1/XBP1s reporter activation
# Conditions: 6.8 µM; 18 h; screen: confirmation
# Experimental: (§1)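 HEK293T-Rex cells stably expressing the ERSE-firefly luciferase (BiP promoter, ATF6-preferring) or XBP1-splicing Renilla luciferase (IRE1/XBP1s) reporter, 1536-well plates, compound at 6.8 µM for 18 hr at 37 °C; luminescence read […] and expressed as % activation = 100*(compound - median DMSO)/(median 500 nM thapsigargin - median DMSO). Primary screen was single-pass; confirmation screen in triplicate (mean ± SD).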
row,Compound,XBP1-RLuc splicing reporter activation
1,Nc1ccc2nc(-c3ccc(Cl)cc3)[nH]c2c1,8.9 ± 0.25
2,CCc1nc2sc(C(=O)c3ccccc3)c(N)c2cc1C,2.72 ± 1.5
3,COc1ccccc1-c1nnc(Nc2nc3c(OC)cccc3s2)o1,10.2 ± 1
4,CC(=O)Oc1ccc(C(=O)OCc2ccc(Cl)cc2)cc1OC(C)=O,12.3 ± 2.2
5,COc1ccc(/C=C(\C#N)c2nc(-c3ccco3)cs2)cc1O,4.32 ± 0.33
6,C(=C\c1ccccc1)/C=N/Nc1nc2ccccc2[nH]1,5.21 ± 0.2
7,COc1ccc(-c2nn(-c3ccccc3)cc2/C=C/C(=O)O)cc1[N+](=O)[O-],8.64 ± 1.1
8,Oc1ccc(-c2cnc3c(Nc4ccc5[nH]ccc5c4)nccn23)cc1,39.2 ± 1.5
9,Cn1c(-c2cccc(Cl)c2)cnc1NC(=O)c1ccccc1,2.86 ± 0.72
10,O=c1cc(-c2ccc(O)c(O)c2)oc2cc(O)cc(O)c12,16.5 and 14.4
11,CC(C)c1ccc(/C=N\NC(=O)c2ccccc2)cc1,6.81 ± 0.33
12,O=C(/C=C/c1ccco1)Nc1ccccn1,0.777 ± 0.52
13,C=CCNC(=O)c1cc(-c2ccccc2)on1,5.5 ± 0.76
14,Oc1cccc(Nc2nc(-c3ccc(O)c(O)c3)cs2)c1,17.5 ± 0.67
15,CC(=O)Oc1ccc2cc(NC(=O)c3ccc(C)cc3)c(=O)oc2c1,12.1 ± 1.8
16,Cc1ccc(O)c(NC(=O)c2cc(-c3ccc(O)cc3)on2)c1,22.4 ± 1.8
17,NC(=O)c1c(NC(=O)COc2ccccc2)sc2c1CCC2,-0.209 ± 0.99
18,O=C(Nc1nc2c(s1)CCCC2)c1cccc2ccccc12,3.36 ± 1.8

row,Compound,XBP1-RLuc splicing reporter activation
1,Cc1ccc(O)c(NC(=O)c2cc(C(C)C)on2)c1,12.7 ± 0.5
2,COc1ccc(-n2nnnc2SCC(N)=O)c(OC)c1,13.9 ± 1.2
3,Cc1ccc(O)c(N/C=C/C(=O)c2cccs2)c1,4.09 ± 1.2
4,CN(C)c1ccc(-c2nc3ccc(N)cc3[nH]2)cc1,13.4 ± 0.35
5,Nc1ccc2nc(-c3cc(Cl)c(N)c(Cl)c3)[nH]c2c1,13.2 ± 1.2
6,Oc1ccc(-c2cn3ccccc3n2)cc1O,20.8 ± 2
7,COc1ccc(/C=N/c2sc3c(c2C(N)=O)CCCC3)cc1,2.45 ± 0.41
8,Fc1ccc(-c2nnc3ccc(N4CCN(c5ccccn5)CC4)nn23)cc1,38.3 ± 2.6
9,N#Cc1c(NC(=O)c2ccc3c(c2)OCO3)sc2c1CCCC2,2.57 ± 0.57
10,CCc1cc2c(=O)c(-c3ccc4c(c3)OCCO4)coc2cc1OC,12.2 ± 0.77
11,CN(C)c1ccc(/C=C/C(=O)NC(=O)c2ccccc2OC(=O)c2ccccc2)cc1,0.481 ± 0.46
12,COc1cn(-c2ccc(F)cc2)nc1C(=O)Nc1ccccc1SC,15.5 ± 1.8
13,COc1ccc2[nH]c3c(N4CCCCC4)ncnc3c2c1,4.28 ± 0.66
14,COc1cccc(/C=N/NC(=O)c2n[nH]c3c2CCCC3)c1,2.73 ± 0.56
15,CN(C)c1ccc(/C=C(/C#N)C(=O)Nc2ccc(O)cc2)cc1,22.2 ± 0.63
16,Nc1ccc2nc(-c3ccccn3)[nH]c2c1,18.7 ± 1.1
17,N#C/C(=C\c1ccc(O)c(O)c1)c1nc2ccccc2[nH]1,12.6 ± 0.2
18,COc1ccc(C2=Nn3c(nnc3-c3ccc(OC)cc3)SC2)cc1,10.4 ± 1.3

# Test system: HEK293T-Rex ERSE-FLuc
# Assay: ERSE-FLuc reporter activation, triplicate confirmation, relative to 500 nM thapsigargin (% of thapsigargin); higher = stronger ATF6/ERSE reporter activation
# Conditions: 6.8 µM; 18 h; screen: confirmation
# Experimental: as §1
row,Compound,ERSE-FLuc reporter activation
1,Nc1ccc2nc(-c3ccc(Cl)cc3)[nH]c2c1,33.6 ± 2.4
2,CCc1nc2sc(C(=O)c3ccccc3)c(N)c2cc1C,26.2 ± 2.5
3,COc1ccccc1-c1nnc(Nc2nc3c(OC)cccc3s2)o1,51 ± 10
4,CC(=O)Oc1ccc(C(=O)OCc2ccc(Cl)cc2)cc1OC(C)=O,35.9 ± 4.4
5,COc1ccc(/C=C(\C#N)c2nc(-c3ccco3)cs2)cc1O,35.1 ± 3.9
6,C(=C\c1ccccc1)/C=N/Nc1nc2ccccc2[nH]1,27.2 ± 3.8
7,COc1ccc(-c2nn(-c3ccccc3)cc2/C=C/C(=O)O)cc1[N+](=O)[O-],31.7 ± 4.4
8,Oc1ccc(-c2cnc3c(Nc4ccc5[nH]ccc5c4)nccn23)cc1,35.7 ± 5.6
9,Cn1c(-c2cccc(Cl)c2)cnc1NC(=O)c1ccccc1,25.6 ± 3.7
10,O=c1cc(-c2ccc(O)c(O)c2)oc2cc(O)cc(O)c12,46 and 36.9
11,CC(C)c1ccc(/C=N\NC(=O)c2ccccc2)cc1,27.4 ± 3.1
12,O=C(/C=C/c1ccco1)Nc1ccccn1,27.7 ± 4.8
13,C=CCNC(=O)c1cc(-c2ccccc2)on1,43.4 ± 5
14,Oc1cccc(Nc2nc(-c3ccc(O)c(O)c3)cs2)c1,26.1 ± 6.7
15,CC(=O)Oc1ccc2cc(NC(=O)c3ccc(C)cc3)c(=O)oc2c1,29.7 ± 6
16,Cc1ccc(O)c(NC(=O)c2cc(-c3ccc(O)cc3)on2)c1,54.1 ± 9
17,NC(=O)c1c(NC(=O)COc2ccccc2)sc2c1CCC2,27.1 ± 3.2
18,O=C(Nc1nc2c(s1)CCCC2)c1cccc2ccccc12,33.8 ± 2.4

row,Compound,ERSE-FLuc reporter activation
1,Cc1ccc(O)c(NC(=O)c2cc(C(C)C)on2)c1,44.6 ± 1.3
2,COc1ccc(-n2nnnc2SCC(N)=O)c(OC)c1,34.5 ± 5.7
3,Cc1ccc(O)c(N/C=C/C(=O)c2cccs2)c1,62.1 ± 12
4,CN(C)c1ccc(-c2nc3ccc(N)cc3[nH]2)cc1,32.7 ± 4.4
5,Nc1ccc2nc(-c3cc(Cl)c(N)c(Cl)c3)[nH]c2c1,35.6 ± 10
6,Oc1ccc(-c2cn3ccccc3n2)cc1O,40 ± 5.6
7,COc1ccc(/C=N/c2sc3c(c2C(N)=O)CCCC3)cc1,26.4 ± 4.8
8,Fc1ccc(-c2nnc3ccc(N4CCN(c5ccccn5)CC4)nn23)cc1,34.3 ± 3.5
9,N#Cc1c(NC(=O)c2ccc3c(c2)OCO3)sc2c1CCCC2,28.7 ± 6.8
10,CCc1cc2c(=O)c(-c3ccc4c(c3)OCCO4)coc2cc1OC,34.7 ± 3.1
11,CN(C)c1ccc(/C=C/C(=O)NC(=O)c2ccccc2OC(=O)c2ccccc2)cc1,26.9 ± 8.8
12,COc1cn(-c2ccc(F)cc2)nc1C(=O)Nc1ccccc1SC,62.7 ± 4.5
13,COc1ccc2[nH]c3c(N4CCCCC4)ncnc3c2c1,28.3 ± 2.6
14,COc1cccc(/C=N/NC(=O)c2n[nH]c3c2CCCC3)c1,31.5 ± 1.1
15,CN(C)c1ccc(/C=C(/C#N)C(=O)Nc2ccc(O)cc2)cc1,33.3 ± 5
16,Nc1ccc2nc(-c3ccccn3)[nH]c2c1,26.8 ± 9.3
17,N#C/C(=C\c1ccc(O)c(O)c1)c1nc2ccccc2[nH]1,34.3 ± 1.3
18,COc1ccc(C2=Nn3c(nnc3-c3ccc(OC)cc3)SC2)cc1,30.7 ± 4.3
